# In the supplement of paper PMC8728848:
# Only a selection was taken, and the strongest signals are over-represented in it overall.
# B1: SSP1 (Sclerotinia sclerotiorum), XP_001584968 (protein)
# chain: MGSSHHHHHHSSGLVPRGSHMSLLTTELACTSAPDQVLHLFFQDGQNILEARSPDGGNVWTTQDTIIAKDGDYNGSSMTCYYVDKDANFDNQPSIHLLYMNKDKQLTEKVKRMKGDNPIWEDAKVPDEVRKGPEQYSKLTSGSFNQGTGWNPNGSQWAYFSASKDGKMGIVEIRRTPKDPWHTETILEEKWGDELPGTALACVIGNGKIRVFLQHHDYSIILYENQNNTWHDRGTFIPKDKVQATTPLACTMTKDGSVHLFYVSKSNKIIHCTDGKKEEELINFFPGSKLGATSVENKITLFFRNLNPVNEVGTLENENGSWKHGTTVIPA
# How the values were obtained:
# Assay in all cases: glycan array binding signal (z-score within array); higher = stronger binding
# Details in all cases: glycan notation: IUPAC condensed, linker removed
# [1] = target: Fuc(a1-2)Gal(b1-3)[Fuc(a1-4)]GlcNAc(b1-2)Man(a1-3)[Fuc(a1-2)Gal(b1-3)[Fuc(a1-4)]GlcNAc(b1-2)Man(a1-3)]Man(b1-4)GlcNAc(b1-4)GlcNAc
# Outline: (§1)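 Negative Z-scores can be read as non-binding. The Z-score is calculated within each array and then averaged across arrays of one protein sequence at different concentrations or buffers and across linkers. Arrays, 3228 in all, were curated from the Consortium for Functional Glycomics database and kept only where the protein sequence was available.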
# [2] = target: Fuc(a1-2)Gal(b1-3)[Fuc(a1-4)]GlcNAc(b1-3)[Gal(b1-4)GlcNAc(b1-6)]Gal(b1-4)Glc
# Outline: as §1
# [3] = target: Fuc(a1-2)[Gal(a1-3)]Gal(b1-3)GlcNAc
# Outline: as §1
# [4] = target: Fuc(a1-2)[Gal(a1-3)]Gal(b1-3)GlcNAc(b1-6)GalNAc
# Outline: as §1
# [5] = target: Fuc(a1-2)[Gal(a1-3)]Gal(b1-4)GlcNAc(b1-6)GalNAc
# Outline: as §1
# [6] = target: Fuc(a1-3)[Gal(b1-4)]GlcNAc(b1-3)Gal(b1-4)[Fuc(a1-3)]GlcNAc
# Outline: as §1
# Gal(a1-3)Gal(b1-3)GlcNAc = target: Gal(a1-3)Gal(b1-3)GlcNAc
# Outline: as §1
# [7] = target: Gal(a1-3)[Gal(a1-4)]Gal(b1-4)GlcNAc
# Outline: as §1
# Gal(b1-2)Gal = target: Gal(b1-2)Gal
# Outline: as §1
# Gal(b1-3)GalNAc = target: Gal(b1-3)GalNAc
# Outline: as §1
# [8] = target: Gal(b1-3)GalNAc(a1-3)[Fuc(a1-2)]Gal(b1-4)GlcNAc
# Outline: as §1
# [9] = target: Gal(b1-3)GlcNAc(b1-2)Man(a1-3)[Gal(b1-3)GlcNAc(b1-2)Man(a1-6)]Man(b1-4)GlcNAc(b1-4)[Fuc(a1-6)]GlcNAc
# Outline: as §1
# [10] = target: Gal(b1-3)[Fuc(a1-4)]GlcNAc(b1-2)Man
# Outline: as §1
# [11] = target: Gal(b1-4)GlcNAc(b1-2)[Gal(b1-4)GlcNAc(b1-6)]Man(a1-6)[GlcNAc(b1-4)][Gal(b1-4)GlcNAc(b1-2)[Gal(b1-4)GlcNAc(b1-4)]Man(a1-3)]Man(b1-4)GlcNAc(b1-4)[Fuc(a1-6)]GlcNAc
# Outline: as §1
# [12] = target: Gal(b1-4)GlcNAc(b1-3)Gal(b1-4)GlcNAc(b1-2)Man(a1-3)[Gal(b1-4)GlcNAc(b1-3)Gal(b1-4)GlcNAc(b1-2)Man(a1-6)]Man(b1-4)GlcNAc(b1-4)GlcNAc
# Outline: as §1
# [13] = target: Gal(b1-4)GlcNAc(b1-3)Gal(b1-4)GlcNAc(b1-3)[Gal(b1-4)GlcNAc(b1-3)Gal(b1-4)GlcNAc(b1-6)]GalNAc
# Outline: as §1
# [14] = target: Gal(b1-4)GlcNAc(b1-6)[Gal(b1-3)]GalNAc
# Outline: as §1
# Gal3S(b1-4)Glc = target: Gal3S(b1-4)Glc
# Outline: as §1
# Gal4S6S(b1-4)GlcNAc = target: Gal4S6S(b1-4)GlcNAc
# Outline: as §1
# GalNAc(b1-3)Gal = target: GalNAc(b1-3)Gal
# Outline: as §1
# GalNAc(b1-4)Gal(b1-4)Glc = target: GalNAc(b1-4)Gal(b1-4)Glc
# Outline: as §1
# GlcA(b1-3)GlcNAc = target: GlcA(b1-3)GlcNAc
# Outline: as §1
# [15] = target: GlcA3S(b1-3)Gal(b1-4)GlcNAc(b1-2)Man
# Outline: as §1
# [16] = target: GlcNAc(a1-3)Gal(b1-4)GlcNAc
# Outline: as §1
# [17] = target: GlcNAc(a1-4)Gal(b1-4)GlcNAc(b1-3)Gal(b1-4)[Fuc(a1-3)]GlcNAc(b1-3)Gal(b1-4)[Fuc(a1-3)]GlcNAc
# Outline: as §1
# [18] = target: GlcNAc(b1-3)Gal(b1-4)GlcNAc(b1-6)[Gal(b1-3)]GalNAc
# Outline: as §1
# [19] = target: Man(a1-2)Man(a1-3)[Man(a1-6)]Man(a1-6)[Man(a1-2)Man(a1-3)]Man(b1-4)GlcNAc(b1-4)GlcNAc
# Outline: as §1
# [20] = target: Man(a1-2)Man(a1-6)[Man(a1-3)]Man(a1-6)[Man(a1-2)Man(a1-2)Man(a1-3)]Man(b1-4)GlcNAc(b1-4)GlcNAc
# Outline: as §1
# [21] = target: Man(a1-3)[Man(a1-6)]Man(a1-6)[Man(a1-3)]Man
# Outline: as §1
# [22] = target: Neu5Ac(a2-3)Gal(b1-4)GlcNAc(b1-2)Man
# Outline: as §1
# [23] = target: Neu5Ac(a2-3)Gal(b1-4)GlcNAc(b1-2)Man(a1-3)[Neu5Ac(a2-3)Gal(b1-4)GlcNAc(b1-2)Man(a1-6)]Man(b1-4)GlcNAc(b1-4)GlcNAc
# Outline: as §1
# [24] = target: Neu5Ac(a2-3)Gal(b1-4)GlcNAc(b1-3)Gal(b1-4)GlcNAc
# Outline: as §1
# [25] = target: Neu5Ac(a2-3)Gal(b1-4)[Fuc(a1-3)]GlcNAc(b1-6)[Neu5Ac(a2-3)Gal(b1-3)]GalNAc
# Outline: as §1
# [26] = target: Neu5Ac(a2-3)Gal6S(b1-4)GlcNAc
# Outline: as §1
# [27] = target: Neu5Ac(a2-6)Gal(b1-4)GlcNAc(b1-2)Man(a1-3)[Neu5Ac(a2-6)Gal(b1-4)GlcNAc(b1-2)Man(a1-6)]Man(b1-4)GlcNAc(b1-4)[Fuc(a1-6)]GlcNAc
# Outline: as §1
# [28] = target: Neu5Ac(a2-6)Gal(b1-4)GlcNAc(b1-2)[Neu5Ac(a2-6)Gal(b1-4)GlcNAc(b1-4)]Man(a1-3)[GlcNAc(b1-4)][Neu5Ac(a2-6)Gal(b1-4)GlcNAc(b1-2)[Neu5Ac(a2-6)Gal(b1-4)GlcNAc(b1-6)]Man(a1-6)]Man(b1-4)GlcNAc(b1-4)GlcNAc
# Outline: as §1
# [29] = target: Neu5Ac(a2-8)Neu5Gc(a2-3)Gal(b1-4)GlcNAc
# Outline: as §1
binder,measurement,setting,value
B1,glycan array binding signal (z-score),[1],0.937
same,glycan array binding signal (z-score),[2],-0.405
same,glycan array binding signal (z-score),[3],0.084
same,glycan array binding signal (z-score),[4],7.05
same,glycan array binding signal (z-score),[5],-0.15
same,glycan array binding signal (z-score),[6],-0.07
same,glycan array binding signal (z-score),Gal(a1-3)Gal(b1-3)GlcNAc,2.88
same,glycan array binding signal (z-score),[7],2.85
same,glycan array binding signal (z-score),Gal(b1-2)Gal,0.5
same,glycan array binding signal (z-score),Gal(b1-3)GalNAc,-0.111
same,glycan array binding signal (z-score),[8],3.1
same,glycan array binding signal (z-score),[9],5.12
same,glycan array binding signal (z-score),[10],-0.358
same,glycan array binding signal (z-score),[11],0.197
same,glycan array binding signal (z-score),[12],8.48
same,glycan array binding signal (z-score),[13],-0.003
same,glycan array binding signal (z-score),[14],-0.405
same,glycan array binding signal (z-score),Gal3S(b1-4)Glc,1.38
same,glycan array binding signal (z-score),Gal4S6S(b1-4)GlcNAc,-0.291
same,glycan array binding signal (z-score),GalNAc(b1-3)Gal,2.2
same,glycan array binding signal (z-score),GalNAc(b1-4)Gal(b1-4)Glc,-0.27
same,glycan array binding signal (z-score),GlcA(b1-3)GlcNAc,0.484
same,glycan array binding signal (z-score),[15],-0.535
same,glycan array binding signal (z-score),[16],-0.477
same,glycan array binding signal (z-score),[17],2.28
same,glycan array binding signal (z-score),[18],-0.156
same,glycan array binding signal (z-score),[19],-0.017
same,glycan array binding signal (z-score),[20],-0.467
same,glycan array binding signal (z-score),[21],2.15
same,glycan array binding signal (z-score),[22],0.612
same,glycan array binding signal (z-score),[23],-0.45
same,glycan array binding signal (z-score),[24],0.123
same,glycan array binding signal (z-score),[25],1.79
same,glycan array binding signal (z-score),[26],-0.085
same,glycan array binding signal (z-score),[27],-0.364
same,glycan array binding signal (z-score),[28],0.132
same,glycan array binding signal (z-score),[29],9.08
